In PubChem BioAssay (NCI):
Compounds without any hit were thinned out: in the full panel of roughly 83,000, 20% have a hit.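 Compound tested at a single concentration for 48 hours in 96-well plates; a percent growth value below 10 was scored as active.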 Calls of active or inactive are those of the source.

Tested on: HOP-62 NSCLC
Assay: NCI-60 one-dose screen, 48 h (100 = growth as untreated, 0 = no growth, -100 = all killed)
Details: 10 µM unless noted

| SMILES | growth |
| --- | --- |
| C#CCOC(=O)C(N)CSSCC(N)C(=O)O (stereo not given) | 94.9% (inactive) |
| Nc1nc(=O)n([C@H]2CC=C(CO)O2)cc1F | 99.1% (inactive) |
| O=C(Nc1cccc(Cl)c1)Oc1c(Cl)c(Cl)c(Cl)c(Cl)c1Cl | 81.7% (inactive) |
| COc1ccccc1/C=C/C1=C(C)CCC(c2ccccc2OC)C1C (stereo not given) | 17.3% (inactive) |
| Cc1nc2ccccc2c(/C=C/c2ccc(Br)cc2)c1C(=O)/C=C/c1ccccc1 | -35.1% (active) |
| Cc1c2ccncc2c(C)c2c1c1ccccc1n2CCCCCC(=O)O | 83% (inactive) |
| Cn1cc(-c2csc(-c3cn(C)c4ccc(F)cc34)n2)c2cnccc21 | -70.9% (active) |
| O=C(Nc1ccccc1CNc1nc(Nc2ccc(OCCN3CCCC3)cc2)ncc1Cl)NC1CCCCC1 | 83.3% (inactive) |
| NC(=O)[C@@H]1Cc2ccccc2CN1C(=O)c1ccc2c(c1)Cc1ccccc1-2 | 108% (inactive) |
| O=C(Nc1ccccc1C(F)(F)F)C1=NCCCCN1 | 100% (inactive) |
| C/C(=C(\c1ccc(OCCCN(C)C)cc1)c1ccc(OC(=O)Cc2ccccc2)cc1)c1ccc(Cl)cc1 | 78.9% (inactive) |
| COc1cc(C)cc(-c2c(-c3cc(N4CC(O)C4)nc(-c4cccnc4)n3)cnn2C)c1 | 111% (inactive) |
| Cn1cc(-c2ccc3occ(-c4cccc(-c5ccncc5)c4)c3n2)cn1 | 13.9% (inactive) |
| O=C1CCc2c(sc3[nH]c(=S)n(-c4cc(C(F)(F)F)cc(C(F)(F)F)c4)c(=O)c23)C1 | -27.1% (active) |
| COC1CC(O)C2=C(CC3C(/C(C)=C\CC=C(C)C)CCC3(C)O2)C1=O (stereo not given) | 105% (inactive) |
